According to publication PMC7862700, “An all-to-all approach to the identification of sequence-specific readers for epigenetic DNA modifications on cytosine”:

Key:
Test in all cases: DAPPL (digital affinity profiling via proximity ligation, sequencing); 10 mM Tris-HCl pH 7.5, 50 mM NaCl, 1 mM DTT, 4% glycerol, room temperature, 30 min; GST-TFs on glutathione beads, 16-mer random dsDNA library, 0.1% formaldehyde crosslink after washing; high values mean tight binding
Conditions in all cases: protein: recombinant; tags: N-terminal GST; dsDNA, one strand shown
[1] = target: T1, FLI1 (Homo sapiens, UniProt Q01543 1-452)
T1 sequence: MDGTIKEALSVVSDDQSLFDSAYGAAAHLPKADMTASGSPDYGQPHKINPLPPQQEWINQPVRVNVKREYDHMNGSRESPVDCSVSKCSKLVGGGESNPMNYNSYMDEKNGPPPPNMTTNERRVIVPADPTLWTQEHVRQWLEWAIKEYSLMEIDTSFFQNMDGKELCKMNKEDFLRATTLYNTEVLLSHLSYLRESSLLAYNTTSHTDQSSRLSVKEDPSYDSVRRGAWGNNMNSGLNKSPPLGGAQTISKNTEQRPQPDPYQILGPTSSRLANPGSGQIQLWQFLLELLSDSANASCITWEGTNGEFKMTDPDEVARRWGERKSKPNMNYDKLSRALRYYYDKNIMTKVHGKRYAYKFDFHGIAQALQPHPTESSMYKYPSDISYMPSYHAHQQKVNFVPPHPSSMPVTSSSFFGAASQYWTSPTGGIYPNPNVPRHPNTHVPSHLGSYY
Method in brief: (§1)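 After expression in yeast as GST fusions, human transcription factors were bound to glutathione beads, DNA-barcoded and mixed with a tag-only sample. The pools were incubated with 200 nmole of a 16-mer random double-stranded DNA library in Tris/NaCl/DTT/glycerol buffer (30 min, room temperature), washed and crosslinked with 0.1% formaldehyde. Proximity ligation with BsaI/T4 ligase ran for 1 h at 37 °C, before PCR amplification and sequencing on an Illumina NextSeq500. Binding signal is a hexamer's read frequency for a factor divided by its frequency for the tag-only sample.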

[2] = target: T2, ELK1 (Homo sapiens, UniProt P19419 1-428)
T2 sequence: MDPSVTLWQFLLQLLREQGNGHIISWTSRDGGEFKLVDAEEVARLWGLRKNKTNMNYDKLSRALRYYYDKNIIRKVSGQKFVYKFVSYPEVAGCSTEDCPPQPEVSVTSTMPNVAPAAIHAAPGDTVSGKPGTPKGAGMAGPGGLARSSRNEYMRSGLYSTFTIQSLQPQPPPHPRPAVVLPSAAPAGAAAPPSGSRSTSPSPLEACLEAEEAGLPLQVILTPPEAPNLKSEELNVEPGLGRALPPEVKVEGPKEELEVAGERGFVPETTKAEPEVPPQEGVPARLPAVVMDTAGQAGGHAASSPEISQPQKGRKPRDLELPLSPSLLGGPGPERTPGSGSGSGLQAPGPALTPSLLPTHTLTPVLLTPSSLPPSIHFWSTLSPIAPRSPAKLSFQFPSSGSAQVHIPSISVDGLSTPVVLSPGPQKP
Method in brief: as §1

[3] = target: T3, GABPA (Homo sapiens, UniProt Q06546 1-454)
T3 sequence: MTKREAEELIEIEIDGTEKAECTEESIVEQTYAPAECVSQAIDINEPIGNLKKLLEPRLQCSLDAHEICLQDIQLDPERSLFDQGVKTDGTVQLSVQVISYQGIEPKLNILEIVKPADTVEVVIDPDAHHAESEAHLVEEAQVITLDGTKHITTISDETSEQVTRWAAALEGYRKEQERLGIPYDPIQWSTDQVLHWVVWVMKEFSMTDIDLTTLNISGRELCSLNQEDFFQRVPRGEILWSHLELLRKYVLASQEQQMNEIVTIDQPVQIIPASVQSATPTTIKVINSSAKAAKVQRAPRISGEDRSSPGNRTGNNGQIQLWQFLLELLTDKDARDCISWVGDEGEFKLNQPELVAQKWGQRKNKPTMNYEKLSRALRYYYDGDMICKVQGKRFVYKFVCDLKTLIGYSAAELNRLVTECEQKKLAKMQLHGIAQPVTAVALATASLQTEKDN
Method in brief: as §1

[4] = target: T4, ERG (Homo sapiens, UniProt P11308 1-479)
T4 sequence: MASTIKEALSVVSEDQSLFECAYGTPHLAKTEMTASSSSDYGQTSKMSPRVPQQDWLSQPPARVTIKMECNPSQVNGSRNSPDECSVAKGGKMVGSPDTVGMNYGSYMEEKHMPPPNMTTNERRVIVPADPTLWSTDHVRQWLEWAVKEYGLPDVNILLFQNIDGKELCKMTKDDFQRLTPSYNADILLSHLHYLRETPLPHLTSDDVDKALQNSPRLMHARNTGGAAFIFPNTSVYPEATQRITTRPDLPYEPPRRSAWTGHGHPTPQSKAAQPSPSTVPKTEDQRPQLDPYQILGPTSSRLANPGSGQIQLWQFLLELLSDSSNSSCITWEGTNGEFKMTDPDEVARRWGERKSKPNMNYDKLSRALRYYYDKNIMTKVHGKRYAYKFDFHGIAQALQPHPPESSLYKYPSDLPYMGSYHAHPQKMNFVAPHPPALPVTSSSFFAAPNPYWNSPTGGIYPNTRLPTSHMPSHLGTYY
Method in brief: as §1

[5] = target: ELF1 (Homo sapiens, UniProt P32519 1-619)
ELF1, sequence (P32519 whole entry): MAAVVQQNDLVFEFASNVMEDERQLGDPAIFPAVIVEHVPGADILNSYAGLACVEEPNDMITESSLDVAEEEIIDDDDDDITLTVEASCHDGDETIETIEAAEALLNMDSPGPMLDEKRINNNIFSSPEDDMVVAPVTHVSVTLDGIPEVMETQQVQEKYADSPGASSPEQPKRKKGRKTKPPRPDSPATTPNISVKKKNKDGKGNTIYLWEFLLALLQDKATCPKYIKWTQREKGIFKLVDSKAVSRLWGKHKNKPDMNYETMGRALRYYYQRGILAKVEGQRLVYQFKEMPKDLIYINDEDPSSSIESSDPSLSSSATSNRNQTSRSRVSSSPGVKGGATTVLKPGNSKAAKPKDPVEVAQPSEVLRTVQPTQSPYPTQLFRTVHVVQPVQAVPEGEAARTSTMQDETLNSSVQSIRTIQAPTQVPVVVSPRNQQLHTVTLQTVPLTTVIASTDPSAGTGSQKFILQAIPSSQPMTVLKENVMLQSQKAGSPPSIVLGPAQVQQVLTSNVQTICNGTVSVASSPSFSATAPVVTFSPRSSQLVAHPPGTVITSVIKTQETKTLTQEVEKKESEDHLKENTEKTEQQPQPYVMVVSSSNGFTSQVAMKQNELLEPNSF
Method in brief: as §1

[6] = target: T5, EHF (Homo sapiens, UniProt Q9NZC4 1-300)
T5 sequence: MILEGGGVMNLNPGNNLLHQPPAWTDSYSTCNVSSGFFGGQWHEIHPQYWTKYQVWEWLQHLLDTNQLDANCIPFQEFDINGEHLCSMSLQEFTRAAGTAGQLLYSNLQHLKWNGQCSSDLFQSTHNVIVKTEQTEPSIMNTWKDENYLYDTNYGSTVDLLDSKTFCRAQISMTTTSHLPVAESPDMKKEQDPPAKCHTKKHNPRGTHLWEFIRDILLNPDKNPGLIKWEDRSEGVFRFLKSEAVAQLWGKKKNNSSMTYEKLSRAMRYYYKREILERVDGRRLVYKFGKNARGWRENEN
Method in brief: as §1

[7] = target: SPI1 (Homo sapiens, UniProt P17947 1-270)
Method in brief: as §1

[8] = target: SPIB (Homo sapiens, UniProt Q01892 1-262)
SPIB, sequence (Q01892 whole entry): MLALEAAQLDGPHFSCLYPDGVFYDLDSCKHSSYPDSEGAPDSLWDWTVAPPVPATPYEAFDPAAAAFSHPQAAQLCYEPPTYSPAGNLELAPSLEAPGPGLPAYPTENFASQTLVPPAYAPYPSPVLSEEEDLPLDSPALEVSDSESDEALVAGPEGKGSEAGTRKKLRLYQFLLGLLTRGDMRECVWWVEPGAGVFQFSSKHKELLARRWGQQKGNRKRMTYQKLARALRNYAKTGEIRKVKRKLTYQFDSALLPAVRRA
Method in brief: as §1

[9] = target: T6, ELK3 (Homo sapiens, UniProt P41970 1-407)
T6 sequence: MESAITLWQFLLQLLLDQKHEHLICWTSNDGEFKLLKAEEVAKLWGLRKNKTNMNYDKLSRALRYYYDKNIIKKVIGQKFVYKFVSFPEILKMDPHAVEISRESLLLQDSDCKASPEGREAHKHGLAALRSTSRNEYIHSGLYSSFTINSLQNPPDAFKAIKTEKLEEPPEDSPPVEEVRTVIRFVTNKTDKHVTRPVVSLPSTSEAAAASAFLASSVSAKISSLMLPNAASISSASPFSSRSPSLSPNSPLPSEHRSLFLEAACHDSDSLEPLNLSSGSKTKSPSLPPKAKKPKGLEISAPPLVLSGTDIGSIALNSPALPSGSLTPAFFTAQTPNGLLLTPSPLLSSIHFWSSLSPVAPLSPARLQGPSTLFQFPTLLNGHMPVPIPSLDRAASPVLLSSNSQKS
Method in brief: as §1

[10] = target: T7, FEV (Homo sapiens, UniProt Q99581 1-238)
T7 sequence: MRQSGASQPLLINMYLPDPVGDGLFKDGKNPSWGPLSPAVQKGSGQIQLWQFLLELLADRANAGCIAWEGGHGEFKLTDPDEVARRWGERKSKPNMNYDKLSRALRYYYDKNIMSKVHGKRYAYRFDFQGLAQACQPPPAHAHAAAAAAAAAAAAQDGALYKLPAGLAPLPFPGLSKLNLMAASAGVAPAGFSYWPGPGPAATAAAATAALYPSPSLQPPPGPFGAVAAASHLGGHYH
Method in brief: as §1

GTCTAC
binding signal [1]: 1.09 fold enrichment (6-mer frequency, TF over GST control)
binding signal [2]: 1.08 fold enrichment (6-mer frequency, TF over GST control)
binding signal [3]: 1.08 fold enrichment (6-mer frequency, TF over GST control)
binding signal [4]: 1.05 fold enrichment (6-mer frequency, TF over GST control)
binding signal [5]: 1.05 fold enrichment (6-mer frequency, TF over GST control)
binding signal [6]: 1.16 fold enrichment (6-mer frequency, TF over GST control)
binding signal [7]: 1.12 fold enrichment (6-mer frequency, TF over GST control)
binding signal [8]: 1.03 fold enrichment (6-mer frequency, TF over GST control)
binding signal [9]: 1.06 fold enrichment (6-mer frequency, TF over GST control)
binding signal [10]: 1.08 fold enrichment (6-mer frequency, TF over GST control)
